# Laboratory results from the supplement of paper PMC6953052.
# Several values for one entry are separate records, joined by “and”; a condition that tells them apart may be missing. Identical values can stand only once. Counter-ions that a name gives are not always drawn. Whole data set: some 1,700 compounds, median “fraction of GFP-LC3-positive cells (≥5 vesicles/cell)” near 0.43, cut for the highest 2% near 0.81. This excerpt belongs to a sample that is enriched for the highest values.
# System: CbCln3 Δex7/8/Δex7/8 GFP-LC3 cerebellar neuronal cells
# Test: fraction of GFP-LC3-positive cells (≥5 vesicles/cell); higher = more autophagosome accumulation
# Outline: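 Compound (~50 nL in DMSO) was pin-transferred in duplicate onto wild-type or mutant CbCln3 cerebellar cells stably expressing GFP-LC3, seeded at 2 × 10^3/well in 384-well plates, for 24 h at 33 °C. After fixation in 3.2% PFA, three fields per well were imaged at 10×. The value reported is the duplicate average of the fraction of cells meeting a vesicle-count threshold, with CellProfiler counting GFP-LC3 vesicles per cell and out-of-focus images excluded. Cells met the threshold at 5 or more vesicles.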
row,Structure (SMILES),fraction of GFP-LC3-positive cells
1,N#CC(C#N)=Cc1ccc(O)cc1 [Tyrphostin-8],0.461
2,CCN1C[C@@]2(COC)C3[C@@H](OC)[C@H]4[C@@H]1[C@@]3(C1C[C@@]3(O)[C@H](OC(=O)c5ccccc5)C1[C@]4(OC(C)=O)[C@@H](O)[C@H]3OC)[C@@H](OC)C[C@H]2O (stereo not given in full) [Aconitine],0.413
3,Cc1c2ccncc2c(C)c2c1[nH]c1ccccc12 [Ellipticine],0.954
4,Cc1nccc2c1[nH]c1ccccc12.Cl [Harmane hydrochloride],0.55
5,O=C(CCCN1CCC(n2c(=O)[nH]c3ccccc32)CC1)c1ccc(F)cc1 [Benperidol],0.358
6,COc1cc2c(c(OC)c1OC)-c1ccc(O)c(=O)cc1[C@@H](N)CC2 [Trimethylcolchicinic acid],0.415
7,COC1=C[C@@H]2C3=C([C@@H]2C1=O)[C@@H](NC(C)=O)CCc1cc(OC)c(OC)c(OC)c13 [Lumicolchicine gamma],0.401
8,COc1cc2c(c(OC)c1OC)-c1ccc(OC)c(=O)cc1[C@@H](NC(C)=O)CC2 [Colchicine],0.906
9,CC[C@@H]1/C=C/C=C/C[C@H](C)[C@@H](O)[C@](C)(O)C(=O)[C@H](C)[C@@H](O)[C@H](C)C(=O)[C@H](C)[C@@H](O)[C@H](C)/C=C/C(=O)O[C@H]2[C@@H](C)[C@@H](CC1)O[C@@]1(CC[C@@H](C)[C@@H](C[C@H](C)O)O1)[C@@H]2C [oligomycin A],0.578
10,CC1=C2C[C@H]3[C@@H](CC=C4C[C@@H](O)CC[C@@]43C)[C@@H]2CC[C@]12O[C@@H]1C[C@H](C)CN[C@H]1[C@H]2C [cyclopamine],0.448
11,CCCCC/C=C\C/C=C\C/C=C\C/C=C\CCCC(=O)NCC(=O)O,0.263
12,CCCCC/C=C\C/C=C\C/C=C\C/C=C\CCCC(=O)NCCc1ccc(O)c(O)c1 [Arachidonoyl dopamine],0.658
13,CCCCC/C=C\C/C=C\C/C=C\C/C=C\CCCC(=O)NCc1ccc(O)c(OC)c1 [Arvanil],0.848
14,CCCCC/C=C\C/C=C\C/C=C\C/C=C\CCCC(=O)NCC(=O)O [N-Arachidonoylglycine],0.376
15,CC(C)NCC(O)c1ccc(N)c(C#N)c1 (stereo not given),0.462
16,COc1ccc2c(c1OC)C(=O)O[C@@H]2[C@H]1c2cc3c(cc2CCN1C)OCO3.Cl [Hydrastine hydrochloride],0.423
17,COc1cc([C@@H]2c3cc4c(cc3[C@H](O)[C@H]3COC(=O)[C@H]23)OCO4)cc(OC)c1OC [Podophyllotoxin],0.884
18,Cl.Cl.Fc1ccc(C(OCCN2CCN(CCCc3ccccc3)CC2)c2ccc(F)cc2)cc1,0.168
19,CO/C1=C\C(C)=C\[C@@H](C)[C@@H](O)[C@@H](C)C/C(C)=C/C=C/[C@H](OC)[C@@H]([C@@H](C)[C@@H](O)[C@H](C)[C@@]2(O)C[C@@H](O)[C@H](C)[C@@H](C(C)C)O2)OC1=O [bafilomycin A1],0.924
20,O[C@H]1[C@H]2[C@H](O)CCCN2C[C@H]1O [swainsonine],0.371
21,CN1CCC2=C[C@H](O)[C@H]3OC(=O)c4cc5c(cc4[C@H]3[C@@H]21)OCO5 [Hippeastrine hydrobromide],0.407
22,CN1Cc2c(ccc3c2OCO3)[C@@H]2[C@H]1c1cc3c(cc1C[C@@H]2O)OCO3.O [Chelidonine (+)],0.93
23,CN1CCc2cc3c(cc2[C@H]1[C@@H]1OC(=O)c2c1ccc1c2OCO1)OCO3 [Bicuculline (+)],0.326
24,C[C@@H]1CC([C@H](O)CC2CC(=O)NC(=O)C2)C(=O)[C@@H](C)C1 (stereo not given in full) [cycloheximide],0.481
25,C[C@@]1(CO)[C@H](O)CC[C@@]2(C)[C@H]1CC[C@H]1C[C@@H]3C[C@@]12CC[C@]3(O)CO [aphidicolin],0.623
26,CC(=O)OCC(=O)[C@H]1CC[C@H]2[C@@H]3CC[C@H]4C[C@H](O)CC[C@]4(C)[C@H]3C(=O)C[C@]12C [Alfadolone acetate],0.441
27,CCCCc1ccc(C(=O)O)nc1 [Fusaric acid],0.408
28,O=C1C=CC(=O)c2c(O)cccc21 [juglone],0.367

row,Structure (SMILES),fraction of GFP-LC3-positive cells
1,N#CC(C#N)=NNc1ccc(OC(F)(F)F)cc1,0.936
2,COc1cc2c(cc1OC)C(C)NCC2.Cl (stereo not given),0.422
3,Cc1nccc2c1[nH]c1cc(O)ccc12.Cl.O [Harmol hydrochloride monohydrate],0.441
4,OC(c1ccccc1)(c1ccccc1)C1CCNCC1 [Azacyclonol],0.306
5,C/C(O)=C(\C#N)C(=O)Nc1cc(Br)ccc1Br,0.547 and 0.552
6,O=C(CCCN1CCC2(CC1)C(=O)NCN2c1ccccc1)c1ccc(F)cc1 [Spiperone],0.376
7,C=C1[C@@H]2CC[C@H]3[C@]4(C)C[C@H](O[C@H]5O[C@H](CO)[C@@H](OS(=O)(=O)[O-])[C@H](OS(=O)(=O)[O-])[C@H]5OC(=O)CC(C)C)C[C@@H](C(=O)O)[C@H]4CC[C@]3(C2)[C@H]1O.[K+].[K+] [Atractyloside potassium salt],0.314
8,O.O.O.O=C1OC2(c3cc(Br)c([O-])cc3Oc3c2cc(Br)c([O-])[c]3[Hg][OH])c2ccccc21.[Na+].[Na+] (stereo not given) [Merbromin],0.954
9,C[C@@H]1CC[C@@]2(NC1)O[C@H]1C[C@H]3[C@@H]4CC=C5C[C@@H](O)CC[C@]5(C)[C@H]4CC[C@]3(C)[C@H]1[C@@H]2C [Solasodine],0.378
10,CN1C[C@H](CNC(=O)OCc2ccccc2)C[C@@H]2c3cccc4c3c(cn4C)C[C@H]21 [Metergoline],0.238
11,c1ccc(C2CC2)c(OCC2=NCCN2)c1,0.404
12,CCNC(=O)[C@H]1O[C@@H](n2cnc3c(N)ncnc32)C(O)[C@H]1O (stereo not given in full) [5'-N-Ethylcarboxamidoadenosine (NECA)],0.445
13,COc1cc2c(cc1O)C[C@H]1c3c(cc(O)c(OC)c3-2)CCN1C [Boldine],0.447
14,Cc1c(C(=O)c2cccc3ccccc23)c2cccc3c2n1[C@H](CN1CCOCC1)CO3,0.451 and 0.539
15,CC1=NCCc2c1[nH]c1cc(O)ccc21.Cl.O.O [Harmalol hydrochloride dihydrate],0.479
16,C[C@H](N)C(=O)N[C@@H](C)C(=O)N[C@@H](Cc1ccccc1)C(=O)CCl,0.742 and 0.818
17,CC(=O)C(C)O.CC(Cc1ccccc1)NCCC(c1ccccc1)c1ccccc1 (stereo not given) [Prenylamine lactate],0.266
18,CC(C)c1c(CN(C)C(C)Cc2ccccc2)n(C)n(-c2ccccc2)c1=O (stereo not given) [Famprofazone],0.405
19,N#CC(C#N)=Cc1ccc(O)c(O)c1,0.348
20,CC(C)(C)c1cc(C=C(C#N)C#N)cc(C(C)(C)C)c1O [tyrphostin 9],0.882
21,CC(C)(C)c1cc(C=C(C#N)C#N)cc(C(C)(C)C)c1O,0.718
22,N#CC(C#N)=Cc1cc(O)c(O)c(O)c1,0.46
23,"COc1ccc(CC2c3cc(OC)c(OC)cc3CCN2C)cc1OC (racemic) [Laudanosine (R,S)]",0.508
24,c1cncc([C@H]2CCCCN2)c1 [Anabasine],0.34
25,C[N+]1(C)C2CC[C@H]1C[C@@H](OC(=O)C(CO)c1ccccc1)C2.O=[N+]([O-])[O-] (stereo not given in full) [Methylatropine nitrate],0.451
26,COc1ccc(CCN2CCC(Nc3nc4ccccc4n3Cc3ccc(F)cc3)CC2)cc1 [Astemizole],0.587
27,CC[N+]1(C)CCCC(OC(=O)C(O)(c2ccccc2)c2ccccc2)C1.[Br-] (stereo not given) [Pipenzolate bromide],0.4
